# From PubChem BioAssay (NCATS)
# Inconclusive results are not listed. A call without a number means that no potency is given here. The source made the active and inactive calls. The call rests on the fitted dose curve.
# Experiment: Primary qHTS for Huh7 cytotoxicity: counterscreen for inhibitors of MERS-S pseudotyped particle cell entry (AID 1479147)
# Conditions: cell viability read-out; series mostly up to 57.1 µM
row,SMILES,Potency
1,O=c1[nH]c2ccccc2n1CCCN1CCN(C(c2ccccc2)c2ccccc2)CC1,inactive
2,Fc1ccc(C(c2ccc(F)cc2)N2CCN(C/C=C/c3ccccc3)CC2)cc1,inactive
3,CCCCN(CCCC)CCC(O)c1cc2c(Cl)cc(Cl)cc2c2cc(C(F)(F)F)ccc12 (configuration not stated),inactive
4,c1ccc(-c2ccc(C(c3ccccc3)n3ccnc3)cc2)cc1 (configuration not stated),inactive
5,CCCN(CCC)C(=O)C(CCC(=O)OCCCN1CCN(CCOC(=O)Cc2c(C)n(C(=O)c3ccc(Cl)cc3)c3ccc(OC)cc23)CC1)NC(=O)c1ccccc1 (configuration not stated),inactive
6,O=C(CCCN1CCN(c2ccc(F)cc2)CC1)NC1c2ccccc2CSc2ccccc21 (configuration not stated),inactive
7,COC(=O)[C@H]1[C@H]2C[C@@H]3c4[nH]c5cc(OC)ccc5c4CCN3C[C@H]2C[C@@H](OC(=O)/C=C/c2ccc(O)c(OC)c2)[C@@H]1OC,inactive
